High-throughput results as filed in PubChem.
NPC1 promoter act: activators of NPC1 promoter. Huh7 NPC1 promoter luciferase reporter, 24 h. Potency, µM (series often up to 9.22 µM), without a hit: top-dose activation, usual class: activators. 320,000 compounds, 2.4% hits. AID 485313; also: % of control where 0% means no effect; nearly all actives have a fitted effect of over 60% in size
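Huh7 reporter cells (NPC1 promoter driving luciferase) are dosed with compound for 24 h at 37 °C, 5% CO2; luciferase detection reagent is then added and luminescence measured after 10 min at ambient temperature.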
ELG1 DNA repair: ELG1-dependent DNA repair inhibition | HEK293T ELG1-luciferase reporter, luminescence, 16 h; DNA damage induced by 5-fluorouridine | Potency, µM (top dose mostly 46.1 µM), for inactives: at the highest dose activity change, negative = inhibition, usual class: inhibitors | 330,000 compounds, 2.3% hits | AID 504467; also: % is scaled to controls: 0 for no effect and ±100 for the full control effect; nearly all actives have a fitted effect of over 55% in size
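Overnight (16 hr) co-exposure of 2,000 cells/well to 5-fluorouridine and compound at 37 °C preceded detection. Luciferase was quantified via ONE-Glo luminescence; loss of signal denotes inhibition.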
FLuc modulator: inhibits or activates purified firefly luciferase, miR-21 counter-screen. P08659. purified FLuc, Km substrates, luminescence inhibition. 360,000 compounds, 6.9% hits. AID 588342. Potency, µM (series often up to 57.5 µM), without a hit: at the top dose activity change, negative = inhibition, actives largely listed as inhibitors;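 also: plate controls were vehicle for no effect and reference inhibitor for full effect; nearly all actives have a fitted effect of over 55% in size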
Target sequence (P08659 whole entry, looked up): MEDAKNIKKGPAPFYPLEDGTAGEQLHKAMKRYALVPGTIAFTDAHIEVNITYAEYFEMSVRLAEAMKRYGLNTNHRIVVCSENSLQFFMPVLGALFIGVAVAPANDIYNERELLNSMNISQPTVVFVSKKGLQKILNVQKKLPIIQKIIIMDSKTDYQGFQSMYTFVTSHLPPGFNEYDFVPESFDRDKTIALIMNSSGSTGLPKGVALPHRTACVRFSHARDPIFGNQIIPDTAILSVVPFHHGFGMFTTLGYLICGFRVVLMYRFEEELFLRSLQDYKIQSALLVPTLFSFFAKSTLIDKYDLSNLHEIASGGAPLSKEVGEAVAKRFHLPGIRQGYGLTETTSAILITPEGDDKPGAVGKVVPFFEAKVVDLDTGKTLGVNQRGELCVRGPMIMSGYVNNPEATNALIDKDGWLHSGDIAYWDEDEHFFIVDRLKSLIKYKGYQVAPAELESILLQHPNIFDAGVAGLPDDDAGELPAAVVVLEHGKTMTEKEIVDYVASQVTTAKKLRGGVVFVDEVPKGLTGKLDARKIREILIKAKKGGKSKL
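Purified P. pyralis luciferase, 10 nM final, with Km-level 10 uM D-luciferin and 10 uM ATP in 50 mM Tris acetate pH 7.5, 10 mM Mg acetate, 0.01% Tween-20, 0.05% BSA; 6-point qHTS titration about 60 µM downward; luminescence read.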
Rab9 prom act: Rab9 promoter activation | AID 485297 | Potency, µM (top dose mostly 9.22 µM), without a hit: at the highest dose activation, negative = inhibition, hits mostly activators | 320,000 compounds, 2.8% hits | Huh7 Rab9 promoter-luciferase reporter, luminescence, 24 h; also: % of control where 0% means no effect; nearly all actives have a fitted effect of over 60% in size
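Huh7 cells stably carrying a Rab9 promoter-luciferase reporter, 1500 cells per well in OP-MEM I with 10% FBS, treated with compound 24 hours at 37C. Luciferase activity read by luminescence after 10 minutes with Amplite reagent.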
ELG1 genotox: genotoxicity induction in ELG1-luciferase HEK293T cells; HEK293T ELG1-luciferase reporter, luminescence, 16 h; Potency, µM (doses to about 46 µM), for inactives: top-dose activity change, positive = activation, usual class: activators; 330,000 compounds, 1.3% hits; also: % of control where 0% means no effect; nearly all actives have a fitted effect of over 60% in size
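Reporter readout depends on ELG1 protein level, which increases with genetic stress. After 16 hr compound exposure at 37 °C, luciferase activity was quantified using ONE-Glo.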
SMN2 splice enh: enhancers of SMN2 splice variant expression; HEK293 SMN2-luciferase splicing reporter, luminescence, 30-36 h; Potency, µM (doses to about 46.1 µM), without a hit: at the top dose activity change, positive = activation, hits mostly activators; 210,000 compounds, 2.8% hits; also: % of control where 0% means no effect; nearly all actives have a fitted effect of over 55% in size
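HEK293 cells carry an SMN2 […]–luciferase reporter in which exon 7 inclusion puts luciferase in frame. Cells were plated 10-12 h before compound addition, then incubated 30-36 h at 37C. ONE-Glo luminescence was read; sodium butyrate at 4.5 mM final served as control.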
* marks the source's active call; other numbers are inactive results; ? = inconclusive; . = no result shown; ! = not confirmed by another sample; [ ] = another dose, or the depositor's remark. Hits are enriched below; roughly 9.2% of the tested compounds scored in any of these assays. Calls follow the shape of the dose curve; as a rule, active = well fitted curve in the direction sought with a large enough effect; inconclusive = small, poorly fitted or top-dose-only effect, or another doubt; inactive = no such curve, though single readings can be large; an effect the other way counts as inactive or inconclusive. Potency is read from the fitted curve at half-maximal effect.

SMILES	NPC1 promoter act	ELG1 DNA repair	FLuc modulator	Rab9 prom act	ELG1 genotox	SMN2 splice enh
CCN(CC)S(=O)(=O)c1ccc2nc(NC(=O)c3ccco3)sc2c1	16.3%	?	19µM*	7.9%	3.7%	12.2%
Cc1ccc(OCc2nc(-c3ccc(C(=O)N4CCN(c5ccc(Cl)cc5)CC4)cc3)oc2C)cc1	.	.	-1.6%	.	.	2.4%
CC(=O)Cc1nsc(NC(=O)c2ccc(-c3cccc(Cl)c3)o2)n1	1.9%	-27.6%	10.7µM*	0.3%	-1.7%	19.9%
CN(CC(=O)Nc1sc2c(c1C#N)CCCCC2)Cc1nc2ccccc2c(=O)[nH]1	-7.3%	23.1µM*	-17.5%	-5.8%	-10.4%	-42.9%
O=C(NC(=Nc1nc2ccccc2o1)NC(=O)c1ccccc1)c1ccccc1	25.8%	?	-10.1%	?	?	?
CCn1c(SCC(=O)Nc2ccc(C(C)=O)cc2)nc2nc3c(cc2c1=O)CCCC3	12.1%	?	?	20.6%	?	-75.6%
COc1ccc(-c2nn(-c3ccccc3)cc2/C=N/Nc2ccc3ccccc3n2)cc1OC	-4.8%	11.6µM*	10.7µM*	-19.3%	-8.8%	-65.9%
COc1cccc(C(=O)Nc2nc(-c3ccncc3)cs2)c1	3.4%	7.0%	-10.6%	14.5%	0.7%	-57.1%
COc1cc(-c2nnc(SCc3cc(=O)oc4cc(C)ccc34)o2)cc(OC)c1OC	-2.8%	11.6µM*	?	8.4%	5.2%	-9.0%
CC(C)(C)NC(=O)COC(=O)c1ccccc1OCC(=O)Nc1ccc(Br)cc1	?	?	1.07µM*	?	0.9%	.
CCn1nc(C)c(CNC(=O)Nc2ccc3c(c2)OCO3)c1C	?	?	23.9µM*	?	?	?
Cc1ccc(-n2nc3cc(C)c(N)cc3n2)cc1	3.98µM*	?	0.269µM*	1.12µM*	?	1.41µM*
CSc1ccccc1C(=O)Nc1nc2ccccc2c(=O)[nH]1	24.4%	?	19µM*	2.82µM*	6.5%	.
Cc1ccn2cc(C(=O)Nc3ccccc3N3CCOCC3)nc2c1	20.7%	7.5%	15.1µM*	17.2%	3.4%	-2.7%
CCOc1ccc(-n2cc(-c3ccccc3)c3c(N4CCN(c5ccccc5OC)CC4)ncnc32)cc1	.	.	0.8%	.	.	.
Cc1ccc(N2CCN(C(=O)c3ccc(Nc4nc5ccccc5n5nnnc45)cc3)CC2)c(C)c1	.	.	1.6%	.	.	5.9%
CCCCOc1ccc(CNC(=O)Cc2ccc(NC(=O)N3CCSc4ncccc43)cc2)cc1	.	.	-16.2%	.	.	.
Fc1ccc(Nc2nc(N3CCOCC3)c3ccccc3n2)cc1	-0.4%	?	-5.9%	-4.1%	-8.3%	-26.5%
CCn1c(C)nc2cc(C(=O)NNC(=S)Nc3ccc(Cl)cc3)ccc21	7.8%	11.3%	?	14.6%	2.8%	.
COc1ccc(-c2cn3nc(N4CCCC(C(=O)Nc5ccc(C)c(C)c5)C4)sc3n2)cc1 (stereo not given)	.	.	-16.7%	.	.	.
CC(=O)Nc1ccc(-c2cc(C(=O)O)c3cc4ccccc4cc3n2)cc1	.	.	.	.	.	0.3%[9.22 µM]
COc1ccc(-c2ccc3ccccc3n2)cc1OC	2.24µM*	?	10.7µM*	2µM*	4.11µM*	14.1µM*
CCOc1ccc(Nc2c(S(=O)(=O)c3ccc(Cl)cc3)cnc3ccc(OCC)cc23)cc1	.	.	3.9%	.	.	-18.2%
COc1cccc(C(=O)Nc2cccc3ccccc23)c1	0.0%	6.4%	-15.0%	6.5%	4.0%	.
CC1(C)Cc2c(cnn2-c2ccc(F)cc2)C(NC(=O)CCN2CCCC2=O)C1 (stereo not given)	24.1%	?	?	23.1%	14.6%	.
SMILES	NPC1 promoter act	ELG1 DNA repair	FLuc modulator	Rab9 prom act	ELG1 genotox	SMN2 splice enh
CCOc1ccc(CN2CCN(C(=O)c3ccccc3)CC2)cc1	-2.8%	9.2µM*	4.2%	-1.1%	3.9%	-48.8%
Cc1ccc(Cn2c(=O)n(-c3cc(C)cc(C)c3)c(=O)c3oc4ccccc4c32)cc1	.	.	4.9%	.	.	.
COc1ccc(-c2csc3ncnc(NCCO)c23)cc1	-5.5%	?	0.4%	-0.7%	-15.8%	.
Cc1ccc(-c2csc(NC(=O)CSc3nc(C)cs3)n2)cc1	?	?	?	22.4%	0.5%	14.1µM*
CSc1ccc(C(C(C(=O)c2cccs2)N2CCOCC2)N2CCOCC2)cc1 (stereo not given)	2.5%	-11.2%	26.9µM*	-1.4%	-1.3%	13.8%
CCn1c(NC(=S)Nc2ccccc2)nc2ccccc21	?	?	3.38µM*	?	2.8%	25.5%
CC(=C/c1ccccc1)/C=N/NC(=O)c1ccc2nc[nH]c2c1	16.4%	?	5.36µM*	19.8%	10.4%	?
Cc1cc2nc(C3CCN(C(=S)NCC(C)C)CC3)[nH]c2cc1C	0.2%	-9.7%	16.9µM*	-0.9%	3.3%	-3.1%
Cc1cc(Nc2nc3ccccc3nc2Cl)n(-c2ccc([N+](=O)[O-])cc2)n1	-6.4%	20.6µM*	-1.7%	-5.8%	-11.9%	-73.3%
Cc1ccc(CNS(=O)(=O)c2cc3c4c(c2)CCN4C(=O)CC3)cc1	-0.7%	-4.7%	1.0%	0.5%	-1.1%	.
COc1ccc(NC(=O)/C(C#N)=C/c2ccc(C)o2)cc1	.	.	2.69µM*	.	.	12.6µM*
CCn1nc(C)c(Br)c1-c1nc(CS(=O)(=O)c2ccsc2)no1	12.1%	16.8%	-17.8%	7.8%	3.4%	.
CN(C)c1cc[n+](CC(=O)Nc2ccccc2C(F)(F)F)cc1	-1.2%	?	-1.8%	-1.7%	-2.3%	.
CC(C)[C@H](NC(=O)c1ccc([N+](=O)[O-])cc1Cl)C(=O)N1CCN(C/C=C/c2ccccc2)CC1	.	13µM*	.	.	-6.3%	.
Cc1nnc(C)n1/N=C/c1c(O)ccc2ccccc12	1.1%	26.2%	-2.2%	-3.9%[1.84 µM]	3.8%	.
Cc1ccc2c(c1)COc1c3ccc(C(=O)NCCO)cc3nn1-2	1.12µM*	?	4.78µM*	1µM*	14.6µM*	.
O=C(/C=C/c1ccccc1[N+](=O)[O-])NCc1ccc(Cl)cc1	-1.8%	-6.5%	-2.8%	-3.5%	-2.1%	-9.5%
COc1ccc(/C=C/C(=O)N(C(C)C)C(C)C)cc1Br	3.5%	0.0%	-12.8%	0.0%	?	6.9%
C/C(=C\c1ccc(N)cc1)c1nc2ccccc2[nH]1	2.51µM*	?	3.01µM*	2.24µM*	?	.
O=[N+]([O-])c1ccc(N2CCN(S(=O)(=O)c3ccccc3)CC2)cc1NCCN1CCOCC1	1.1%	25.9µM*	-1.8%	-5.3%	-21.5%	-6.4%
CCOC(=O)c1c(N)sc(C(=O)Nc2ccccc2)c1C	0.447µM*	?	1.2µM*	0.316µM*	?	.
COc1cc(-c2nc3ccc(C)cn3c2Nc2ccc(Cl)cc2)ccc1O	.	.	-9.6%	.	.	23.9%
CCOC(=O)c1ccc(NC(=O)CC2C(=O)N(c3cccc(OC)c3)C(=O)N2Cc2cccnc2)cc1 (stereo not given)	.	.	-17.3%	.	.	.
